Screens: PubChem BioAssay, several laboratories
Rows were chosen to be rich in hits. Some 2.1% of all compounds tested hit in one or more screens of this group.
PLC-beta3 inh: inhibitors of human phospholipase C beta3 | Q01970 | actives 0.18% (n = 370,000) | inhibition, % at 12.2 µM | Purified PLC-beta3, fluorogenic substrate, fluorescence;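 further: 0% = median of compound wells on plate and 100% = full blocker control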
ADAM17 inh: inhibits human ADAM17; P78536; recombinant ADAM17, EDANS/DABCYL FRET peptide cleavage; inhibition, % at 6.95 µM; actives 0.83% (n = 370,000);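 active means inhibition above the mean of compounds lying between control limits plus 3 SD, set per campaign, cut at about 8.5% in these data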;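 further: 0% = DMSO-only wells as the low control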
PLCg1 inh: blocks human PLC-gamma1 enzyme activity | inhibition, % at 12.2 µM | actives 0.84% (n = 370,000) | P19174 | purified PLC-gamma1, fluorogenic substrate, fluorescence; in the data active means inhibition above about 9.5%
Rce1 inhib: blocks yeast Ras-converting enzyme. yeast membranes, quenched prenylated peptide cleavage fluorescence. calls only. actives 0.27% (n = 290,000);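 active means fall in fluorescence gain of 50% or more versus controls, with final raw signal at or below 3038400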;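 further: plate controls were neutral control wells for no effect and wells lacking membranes for full effect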
Target sequence (Q03530 whole entry, looked up): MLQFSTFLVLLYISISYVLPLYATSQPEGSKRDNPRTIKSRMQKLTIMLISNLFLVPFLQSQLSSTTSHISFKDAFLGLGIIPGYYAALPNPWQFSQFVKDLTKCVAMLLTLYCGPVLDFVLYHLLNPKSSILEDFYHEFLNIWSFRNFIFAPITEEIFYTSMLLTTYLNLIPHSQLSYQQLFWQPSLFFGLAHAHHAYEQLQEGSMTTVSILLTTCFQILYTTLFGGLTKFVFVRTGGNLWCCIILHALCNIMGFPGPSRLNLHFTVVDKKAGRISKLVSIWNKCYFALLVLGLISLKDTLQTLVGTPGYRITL
ADAM10 inh: inhibits human ADAM10; recombinant ADAM10, EDANS/DABCYL FRET peptide cleavage, 3 h; inhibition, % at 7 µM; actives 0.62% (n = 370,000); AID 720582;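 active means inhibition above a per-campaign cutoff equal to the mean of compounds falling between control-based bounds plus 3 SD, cut at about 20% in these data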;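 further: 0% = DMSO wells while the 100% control is not disclosed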
PLCgamma1 ctr: PLC-gamma1 inhibition, counter-screen for PLC-beta3 hits. AID 743258. shares compounds with PLCg1 inh. inhibition, % at 12.3 µM. purified PLC-gamma1, fluorogenic substrate, fluorescence. actives 3.1% (n = 3,300); in the data active means inhibition above about 9.5%
PLCb3 confirm: confirmation of human PLC-beta3 inhibitors | shares compounds with PLCg1 inh | purified PLC-beta3, fluorogenic substrate fluorescence | inhibition, % at 12.3 µM | actives 1% (n = 3,300)
The depositor's hits bear a star; i = inactive; · = not tested or not shown. Unless noted, no stated cut-off is given here; in the data, active means inhibition above about 11%; inactive means the rest.

SMILES | PLC-beta3 inh | ADAM17 inh | PLCg1 inh | Rce1 inhib | ADAM10 inh | PLCgamma1 ctr | PLCb3 confirm
CCCNC(=O)C(Cc1ccc(OC)cc1)NC(=O)c1ccc(C#N)cc1 (stereo unspecified) | 1.2 | -3.2 | 0.5 | · | -6.5 | · | ·
O=C(O)C(C(=O)O)=C1C2CC3CC(C2)CC1C3 | 1.0 | -1.1 | 10.6* | i | 11.7 | -1.6 | -5.5
O=[N+]([O-])c1ccc(Sc2ncccn2)c([N+](=O)[O-])c1 | 2.2 | 1.2 | 11.7* | i | 3.0 | 10.0* | 8.2
CC(C)=NOc1nc(N(C)C)nc(N2CCOCC2)n1 | 10.9* | 1.8 | 10.9* | i | 8.7 | -2.3 | -0.2
N=c1n(Cc2ccccc2)c2ccccc2n1CC(O)COc1ccc(Cl)cc1Cl (stereo unspecified) | 5.1 | 0.2 | 12.2* | i | 4.0 | -2.0 | -3.3
O=C(NCc1cccs1)C1CCN(c2nc3ccccc3o2)CC1 | 2.6 | 2.1 | 9.7* | i | 3.6 | -1.6 | -3.9
CCOc1cc(NC(=S)NCC2CCCO2)c(OCC)cc1NC(=O)CC(C)C (stereo unspecified) | 0.3 | -1.3 | -1.1 | i | 3.0 | · | ·
CC(C)CNS(=O)(=O)c1ccc(CCC(=O)N2CCN(c3ccc(F)cc3)CC2)cc1 | -0.6 | -0.7 | -1.0 | i | -2.6 | · | ·
COc1ccc2cc(CN(Cc3cccs3)Cc3nnnn3Cc3ccccc3)c(=O)[nH]c2c1 | -21.6 | -0.1 | -16.8 | i | -14.3 | · | ·
O=C(N/N=C/c1ccc(-c2ccccc2Cl)o1)c1ccccc1 | -38.6 | -19.8 | -37.7 | i | -53.1 | · | ·
CC(C)N(Cc1nc(-c2ccccc2)no1)S(=O)(=O)c1ccccc1 | -0.6 | 0.5 | 3.5 | i | -13.8 | · | ·
CCOC(=O)C1=C(C)N(CCC(=O)O)C(=O)NC1c1ccccc1Cl (stereo unspecified) | -0.4 | -3.7 | 3.7 | i | 5.2 | · | ·
Cc1ccc(-n2cc(CN3CCC(O)(c4ccccn4)CC3)c(-c3ccc(F)cc3)n2)cc1 | 0.1 | -0.4 | 9.8* | i | 15.1 | -2.7 | 1.4
CCCCCNC(=O)[C@@H]1CSC2c3ccccc3C(=O)N21 (stereo partly specified) | 8.2 | 6.8 | 13.3* | i | 6.2 | -1.2 | 0.2
O=C(NC12CC3CC(CC(C3)C1)C2)c1ccc(S(=O)(=O)N2CCOCC2)cc1 | 11.9* | 1.9 | 5.0 | i | 8.6 | 6.1 | -0.3
CC(NC(=O)c1ccco1)C(=O)N1CCN(c2cccc(C(F)(F)F)c2)CC1 (stereo unspecified) | -3.7 | 0.7 | 3.3 | · | -6.5 | · | ·
O=c1n(Cc2ccccc2)c(O)c2n1Cc1ccccc1N=C2c1ccccc1 | -1.8 | -3.1 | 0.3 | · | -8.7 | · | ·
O=C(Nc1nc(-c2ccncc2)cs1)c1ccc(S(=O)(=O)N2CCOCC2)cc1 | 6.0 | 1.6 | 13.3* | i | 8.5 | -15.4 | -11.3
COc1ccc(NC(=O)N2CCCC2C(=O)Nc2cccc(C)c2C)cc1 (stereo unspecified) | 5.6 | 2.6 | 11.7* | i | 9.4 | -4.4 | -2.6
C/C(=N/NC(=O)c1cccc(N2CCCC2=O)c1)c1ccncc1 | -1.6 | -0.5 | -1.0 | i | 8.2 | · | ·
Cc1ccc(-c2nc(NCc3ccco3)c3ccccc3n2)cc1 | -7.6 | 8.4 | -6.3 | i | 6.9 | · | ·
O=C(O)c1ccc(OCc2occc2C(=O)O)cc1 | 5.0 | 3.1 | 12.8* | i | 8.4 | -8.3 | -6.6
COC(=O)C1=C(C)N(Cc2ccc(C(F)(F)F)cc2)C(=NCc2ccc(C(F)(F)F)cc2)NC1c1cccc(F)c1 (stereo unspecified) | 4.8 | 5.5 | 4.4 | · | 1.4 | · | ·
O=c1[nH][nH]c(-c2ccccc2)c1C=Nc1ccc(OC(F)(F)F)cc1 | -4.7 | -2.4 | -1.5 | i | 3.3 | · | ·
O=C(Cn1nc(CNc2ccc(Br)cc2)[n+]2c1CCCCC2)c1ccc([N+](=O)[O-])cc1 | 2.6 | -1.8 | 9.8* | i | 8.2 | 1.1 | 3.4
SMILES | PLC-beta3 inh | ADAM17 inh | PLCg1 inh | Rce1 inhib | ADAM10 inh | PLCgamma1 ctr | PLCb3 confirm
O=C(C[n+]1cc(-c2ccc(Cl)cc2)n2c1CCC2)N1c2ccccc2Sc2ccccc21 | 3.3 | 3.0 | 5.2 | i | 4.3 | · | ·
O=C1Nc2ccccc2Cc2ccccc21 | -60.4 | -11.7 | -45.2 | · | -10.0 | · | ·
COc1ccc(F)cc1Cn1nc(C(=O)O)c2ccccc2c1=O | 0.8 | 3.0 | 12.1* | i | 6.0 | 4.9 | 1.6
CN(C)CCCNc1nc(N)c([N+](=O)[O-])c(NCc2ccccc2)n1 | -0.8 | 5.3 | 9.7* | i | 0.2 | -1.4 | 1.1
CC(C)NC(=O)C1(C)CCCN1Cc1ccccc1C#N (stereo unspecified) | 8.4 | 4.5 | 10.9* | · | 8.9 | -6.1 | -2.4
Cc1ccc(C(=O)CSc2nnc(-c3ccccc3)n2-c2ccccc2)o1 | 3.7 | -3.6 | -1.9 | i | 0.7 | · | ·
CN(C)c1ncnc2[nH]ncc12 | 6.2 | 1.9 | 13.1* | · | -0.4 | -2.3 | 0.8
C[C@H]1[C@@H](OC(=O)Nc2cccc(C(F)(F)F)c2)CC[C@@]23CCCN2C(=O)CCC[C@@H]13 | -5.2 | -0.5 | 2.2 | · | -9.1 | · | ·
Fc1ccccc1N1CCN(C2CCCN(Cc3cccc(C(F)(F)F)c3)C2)CC1 (stereo unspecified) | -5.9 | -0.8 | -0.1 | i | 1.9 | · | ·
CCN(CC)S(=O)(=O)c1cccc(NC(=O)COc2ccc(C#N)cc2OC)c1 | 2.3 | 3.5 | 0.6 | i | 7.2 | · | ·
CC(C)[C@H](NC(=O)OC(C)(C)C)c1cc(C(=O)N[C@@H](C)c2ccccc2)c(N)s1 | -17.2 | -6.4 | -1.5 | · | -27.7 | · | ·
CCN(CC)S(=O)(=O)c1ccc(NC(=O)COC(=O)c2ccc(NC(=O)CC#N)cc2)cc1 | -20.1 | 2.2 | -15.3 | i | 2.1 | · | ·
NS(=O)(=O)c1cccc(NC(=O)COC(=O)C2CCN(S(=O)(=O)c3cccs3)CC2)c1 | -8.5 | -4.0 | 9.7* | i | 4.2 | -0.1 | -4.2
COC(=O)CSc1nc2ccccc2n1CC(=O)N(C(C)C)C(C)C | 13.3* | 5.3 | 9.0 | i | 7.8 | -6.4 | -0.5
CCOC(=O)c1csc(-c2sccc2Br)n1 | 0.7 | 7.4 | 14.0* | i | 12.1 | -3.7 | -4.0
COC(=O)[C@]12C[C@H](CC(=O)NCCCCc3ccccc3)C(=O)N(Cc3cccc4ccccc34)C1=C[C@H](C1CCCC1)O[C@@H]2C | -7.1 | -6.0 | 3.4 | · | -13.1 | · | ·
CC12CCC(C(=O)Nc3ccccc3-n3cccc3)(CC1=O)C2(C)C (stereo unspecified) | 1.6 | -4.1 | -2.1 | i | -11.6 | · | ·
COc1ccc(NC(=O)C2C3CCC(C3)C2C(=O)O)cc1OC (stereo unspecified) | -4.5 | -7.5 | 17.8* | i | -8.9 | -2.3 | -3.6
CC[C@H]1C(O)C[C@H]2CCN3C(=O)CCC[C@H]1[C@H]23 (stereo partly specified) | 4.0 | -0.7 | -1.2 | · | 1.1 | · | ·
OC(c1ccc(Cl)cc1)c1ncc(-c2ccccc2F)[nH]1 (stereo unspecified) | 5.7 | 0.0 | -0.9 | · | -10.5 | · | ·
Cc1noc(C)c1NC(=O)N(C)C[C@H]1OCc2cn(nn2)CCCC(=O)N([C@H](C)CO)C[C@@H]1C | 1.5 | -1.8 | -0.8 | · | -13.9 | · | ·
CCOC(=O)c1cccc(-n2c(-c3ccc(OC)cc3)nc3nc4ccccc4nc32)c1 | · | · | · | i | · | · | ·
COc1ccc(CN2CCCC(C(=O)N3CCCC3)C2)c(OC)c1OC (stereo unspecified) | 7.0 | 1.3 | 11.2* | · | -3.5 | 1.3 | 3.3
